This is an account of results in PubChem BioAssay (EPA / NIEHS).

SMILES strings stand for the structures. Several values for one entry are separate records, joined by “and”; a condition that tells them apart may be missing. Equal entries are not always repeated. Results filed as inconclusive are left out. A structure can be active in one record and inactive in another. Activity calls are given as the source filed them. How the source made its calls, unless noted: active means hit-call score of the fitted dose curve at least 0.9, where 1 is the maximum; inactive means score below 0.9.

Assay [1] deals with human RAR-related Orphan Receptor gamma (RORg), RORC (gene 6097) (UniProt P51449). The assay is described as follows: ATG_RORg_TRANS: Attagene TRANS-FACTORIAL HepG2 Assay for human RAR-related Orphan Receptor gamma (RORg) (AID 2283011; active means hit-call score of the fitted dose curve at least 0.9, where 1 is the maximum). The method, boiled down:
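Transient MRTU transfection of HepG2 (TRANS format, exogenous NR-Gal4 chimera). 24 h dosing. Total RNA → oligo(dT) RT → PCR → 6-FAM labelling → HpaI cut → CE. Gain vs DMSO.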

In assay [2] the target is Retinoic acid receptor RXR-alpha (Homo sapiens) (UniProt P19793). Put plainly: ATG_RXRa_TRANS: Attagene TRANS-FACTORIAL HepG2 Assay for human Retinoid X Receptor alpha (RXRa) (AID 2283012; active means hit-call score of the fitted dose curve at least 0.9, where 1 is the maximum). The method, boiled down: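 Read-out: fluorescent reporter-transcript fragments quantified by capillary electrophoresis after RT-PCR. Transiently transfected HepG2 cells carrying GAL4-UAS reporters and NR-GAL4 chimeras were exposed to chemical for 24 h; activity scored as increase over DMSO.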

The target of assay [3] is human Vitamin D Receptor (VDR), VDR (gene 7421) (UniProt P11473). The assay is described as follows: ATG_VDR_TRANS: Attagene TRANS-FACTORIAL HepG2 Assay for human Vitamin D Receptor (VDR) (AID 2283022; active means hit-call score of the fitted dose curve at least 0.9, where 1 is the maximum). An outline of the steps:
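RT-PCR/capillary electrophoresis read-out of reporter mRNA induction in transiently transfected HepG2; 24 h dosing; chimeric NR-Gal4 (TRANS format); gain-of-signal fit against DMSO baseline.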

The target of assay [4] is human Retinoid X Receptor beta (RXRb), RXRB (gene 6257) (UniProt P28702). The assay is described as follows: ATG_RXRb_TRANS: Attagene TRANS-FACTORIAL HepG2 Assay for human Retinoid X Receptor beta (RXRb) (AID 2283013; active means hit-call score of the fitted dose curve at least 0.9, where 1 is the maximum). The method, boiled down:
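Read-out: reporter mRNA induction via RT-PCR plus capillary electrophoresis fluorescence, analysed as signal increase relative to DMSO. Cells were human HepG2, transiently transfected with GAL4-UAS reporter constructs and chimeric receptor-Gal4 fusions, dosed for 24 h.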

Assay [5] deals with human Thyroid Receptor alpha (THRa1), THRA (gene 7067) (UniProt P10827). The assay is described as follows: ATG_THRa1_TRANS: Attagene TRANS-FACTORIAL HepG2 Assay for human Thyroid Receptor alpha (THRa1) (AID 2283014; active means hit-call score of the fitted dose curve at least 0.9, where 1 is the maximum). An outline of the steps:
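Transient HepG2 transfection, NR-Gal4 chimera driving GAL4-UAS reporters; 24 h compound exposure; total RNA, oligo(dT) RT, PCR, fluorescent primer extension, capillary electrophoresis. Upward direction vs DMSO control.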

Read-out in assay [6]: E-selectin (Homo sapiens) (UniProt P16581)
Put plainly: BSK_3C_Eselectin: BioMAP Diversity Plus: 3C Assay for Eselectin Biomarker Activity (AID 2283015).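 On outcome: cell surface E-selectin protein quantified by ELISA 24 h after dosing.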 The settings on record: primary human endothelial cells (HUVEC); actives raise or lower the signal. The method, boiled down:
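HUVEC, 3C stimulation; compound exposure 24 h; E-selectin by ELISA; gain- or loss-of-signal fitted bidirectionally vs DMSO baseline.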

Read-out in assay [7]: Interleukin-1 alpha (IL1a), IL1A (gene 3552)
The assay is described as follows: BSK_BE3C_IL1a: BioMAP Diversity Plus: BE3C Assay for Interleukin-1 alpha (IL1a) Biomarker Activity (AID 2283016). Conditions: primary human bronchial epithelial cells; actives raise or lower the signal. The method, boiled down: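 ELISA read-out of IL-1a from human lung bronchial epithelial primary cells, 24 h post-dose. Gain or loss of signal fitted relative to DMSO negative control.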

Read-out in assay [8]: Monocyte Chemoattractant Protein-1 (MCP1), CCL2 (gene 6347)
The assay is described as follows: BSK_3C_MCP1: BioMAP Diversity Plus: 3C Assay for Monocyte Chemoattractant Protein-1 (MCP1) Biomarker Activity (AID 2283017). The settings on record: primary human endothelial cells (HUVEC); actives raise or lower the signal. The method, boiled down:
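HUVEC, 3C system; 24 h chemical exposure; MCP-1 by ELISA; bidirectional curve fit vs DMSO baseline.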

Read-out in assay [9]: Monocyte Chemoattractant Protein-1 (MCP1), CCL2 (gene 6347)
The assay is described as follows: BSK_4H_MCP1: BioMAP Diversity Plus: 4H Assay for Monocyte Chemoattractant Protein-1 (MCP1) Biomarker Activity (AID 2283018). The settings on record: primary human endothelial cells (HUVEC); actives raise or lower the signal. The method, boiled down:
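HUVEC primary cells, 24 h post-dose, MCP-1 by ELISA. Gain or loss of signal fitted bidirectionally vs DMSO baseline. Cytotoxicity: SRB stain (0.1% after 10% TCA fixation), read 560 nm, parallel cultures.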

Read-out in assay [10]: Human Leukocyte Antigen - DR isotype (HLADR), HLA-DRA (gene 3122)
Put plainly: BSK_3C_HLADR: BioMAP Diversity Plus: 3C Assay for Human Leukocyte Antigen - DR isotype (HLADR) Biomarker Activity (AID 2283019).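 On outcome: ELISA of cell-surface HLA-DR on HUVEC 24 h after dosing.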 The settings on record: primary human endothelial cells (HUVEC); actives raise or lower the signal. The method, boiled down: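 HUVEC, 3C stimulation, 24 h post-dose; HLA-DR by ELISA; bidirectional curve fit vs DMSO baseline; gain or loss of signal scored.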

Read-out in assay [11]: Interleukin-8 (IL8), CXCL8 (gene 3576)
Put plainly: BSK_3C_IL8: BioMAP Diversity Plus: 3C Assay for Interleukin-8 (IL8) Biomarker Activity (AID 2283020). The settings on record: primary human endothelial cells (HUVEC); actives raise or lower the signal. An outline of the steps:
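HUVEC, 3C stimulation; 24 h compound exposure; IL-8 read by ELISA; gain or loss of signal fitted relative to DMSO control.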

Read-out in assay [12]: Monokine induced gamma interferon (MIG), CXCL9 (gene 4283)
The assay is described as follows: BSK_3C_MIG: BioMAP Diversity Plus: 3C Assay for Monokine induced gamma interferon (MIG) Biomarker Activity (AID 2283021). The settings on record: primary human endothelial cells (HUVEC); actives raise or lower the signal. An outline of the steps:
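HUVEC, 3C system; 24 h chemical exposure; MIG by ELISA; bidirectional fit vs DMSO baseline.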

A short description of assay [13]: BSK_3C_SRB: Viability Assessment in the BioMAP Diversity Plus: 3C Assay (AID 2283023).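 Further: cells read 24 h after compound dosing; fitted both ways against DMSO so a hit may be signal rise or drop.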 Conditions: primary human endothelial cells (HUVEC). An outline of the steps:
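HUVEC, 24 h post-dose; 10% TCA fix, 0.1% SRB stain, A560 nm. Bidirectional curve fit vs DMSO negative control.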

Read-out in assay [14]: Matrix Metallopeptidase 1 (MMP1), MMP1 (gene 4312)
The assay is described as follows: BSK_BE3C_MMP1: BioMAP Diversity Plus: BE3C Assay for Matrix Metallopeptidase 1 (MMP1) Biomarker Activity (AID 2283024). Conditions: primary human bronchial epithelial cells; actives raise or lower the signal. An outline of the steps:
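ELISA read-out of MMP1 in human lung bronchial epithelial primary cultures, 24 h post-dose; bidirectional curve fit vs DMSO baseline, gain or loss of signal scored.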

Read-out in assay [15]: Pselectin, SELP (gene 6403)
Put plainly: BSK_4H_Pselectin: BioMAP Diversity Plus: 4H Assay for Pselectin Biomarker Activity (AID 2283026). The settings on record: primary human endothelial cells (HUVEC); actives raise or lower the signal. An outline of the steps:
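HUVEC, 24 h chemical exposure; P-selectin read by ELISA. Bidirectional curve fit vs DMSO baseline; gain or loss of signal scored.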

Assay [16] in a line: BSK_4H_SRB: Viability Assessment in the BioMAP Diversity Plus: 4H Assay (AID 2283027).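 Further: cells exposed to compound for 24 h before staining.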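 On AC50: curves fitted both ways versus DMSO so AC50 may be loss or gain.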 The settings on record: primary human endothelial cells (HUVEC). The method, boiled down:
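HUVEC, 24 h post-dose; 10% TCA fix, 0.1% SRB stain, A560 nm. Total protein = overt cytotoxicity, parallel to biomarker read. Bidirectional fit vs DMSO baseline.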

A short description of assay [17]: BSK_BE3C_SRB: Viability Assessment in the BioMAP Diversity Plus: BE3C Assay (AID 2283028). Conditions: primary human bronchial epithelial cells. The method, boiled down: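 Primary human bronchial epithelium; chemical dosing, 24 h; 10% TCA fix, 0.1% SRB stain, A560; bidirectional fit vs DMSO baseline.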
Read-out in assay [18]: Thrombomodulin, THBD (gene 7056)
The assay is described as follows: BSK_3C_Thrombomodulin: BioMAP Diversity Plus: 3C Assay for Thrombomodulin Biomarker Activity (AID 2283029). The settings on record: primary human endothelial cells (HUVEC); actives raise or lower the signal. An outline of the steps: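 HUVEC, 3C conditions; compound 24 h; thrombomodulin by ELISA; bidirectional curve fit vs DMSO baseline; parallel SRB total-protein staining for cytotoxicity.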

Read-out in assay [19]: Urokinase-type plasminogen activator receptor (uPAR), PLAUR (gene 5329)
Put plainly: BSK_4H_uPAR: BioMAP Diversity Plus: 4H Assay for Urokinase-type plasminogen activator receptor (uPAR) Biomarker Activity (AID 2283030). Conditions: primary human endothelial cells (HUVEC); actives raise or lower the signal. The method, boiled down:
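HUVEC, 24 h post-dose; uPAR by ELISA; bidirectional fit vs DMSO baseline.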

Chain of human Thyroid Receptor alpha (THRa1), THRA (gene 7067) (P10827 whole entry, looked up, the tested form may be a part): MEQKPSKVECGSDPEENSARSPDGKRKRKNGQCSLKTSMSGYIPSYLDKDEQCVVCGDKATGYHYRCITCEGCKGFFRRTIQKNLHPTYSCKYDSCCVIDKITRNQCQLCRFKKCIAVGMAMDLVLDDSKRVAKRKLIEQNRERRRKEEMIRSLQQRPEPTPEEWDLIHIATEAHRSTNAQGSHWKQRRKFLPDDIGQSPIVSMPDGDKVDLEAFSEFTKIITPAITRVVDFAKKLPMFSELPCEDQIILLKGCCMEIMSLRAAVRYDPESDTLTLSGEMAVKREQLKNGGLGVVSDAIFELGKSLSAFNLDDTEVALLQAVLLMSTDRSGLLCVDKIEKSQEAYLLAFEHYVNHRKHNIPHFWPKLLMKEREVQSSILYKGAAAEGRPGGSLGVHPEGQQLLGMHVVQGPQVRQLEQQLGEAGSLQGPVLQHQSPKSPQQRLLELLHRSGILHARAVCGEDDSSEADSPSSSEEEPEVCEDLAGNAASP
Chain of E-selectin (Homo sapiens) (P16581 whole entry, looked up): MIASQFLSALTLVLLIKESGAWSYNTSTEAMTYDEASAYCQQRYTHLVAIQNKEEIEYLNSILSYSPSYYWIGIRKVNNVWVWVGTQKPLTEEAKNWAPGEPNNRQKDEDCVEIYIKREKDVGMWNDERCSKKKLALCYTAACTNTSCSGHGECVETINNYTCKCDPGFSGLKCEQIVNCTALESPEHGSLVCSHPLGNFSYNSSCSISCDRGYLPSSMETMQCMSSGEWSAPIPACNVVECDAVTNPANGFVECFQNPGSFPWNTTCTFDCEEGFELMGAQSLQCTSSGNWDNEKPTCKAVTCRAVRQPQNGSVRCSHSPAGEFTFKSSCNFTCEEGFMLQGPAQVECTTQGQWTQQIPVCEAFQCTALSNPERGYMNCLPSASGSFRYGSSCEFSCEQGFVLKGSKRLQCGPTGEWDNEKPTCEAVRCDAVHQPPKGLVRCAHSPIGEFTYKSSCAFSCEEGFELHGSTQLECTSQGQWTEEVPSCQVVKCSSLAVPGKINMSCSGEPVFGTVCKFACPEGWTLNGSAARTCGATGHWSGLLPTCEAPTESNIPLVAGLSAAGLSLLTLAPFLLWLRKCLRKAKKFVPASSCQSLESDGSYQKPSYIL
Chain of human Vitamin D Receptor (VDR), VDR (gene 7421) (P11473 whole entry, looked up, the tested form may be a part): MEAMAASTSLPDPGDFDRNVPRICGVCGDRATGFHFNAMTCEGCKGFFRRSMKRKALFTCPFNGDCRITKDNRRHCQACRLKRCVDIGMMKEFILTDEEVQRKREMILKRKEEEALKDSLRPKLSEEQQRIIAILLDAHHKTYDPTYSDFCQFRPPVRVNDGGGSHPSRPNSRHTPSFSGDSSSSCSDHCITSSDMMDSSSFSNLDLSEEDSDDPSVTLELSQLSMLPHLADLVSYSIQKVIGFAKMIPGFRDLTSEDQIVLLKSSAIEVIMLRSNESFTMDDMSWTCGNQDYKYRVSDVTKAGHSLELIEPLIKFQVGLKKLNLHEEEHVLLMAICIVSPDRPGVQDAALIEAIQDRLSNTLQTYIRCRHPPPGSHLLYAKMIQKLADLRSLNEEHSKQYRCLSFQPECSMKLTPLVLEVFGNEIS
Chain of human RAR-related Orphan Receptor gamma (RORg), RORC (gene 6097) (P51449 whole entry, looked up, the tested form may be a part): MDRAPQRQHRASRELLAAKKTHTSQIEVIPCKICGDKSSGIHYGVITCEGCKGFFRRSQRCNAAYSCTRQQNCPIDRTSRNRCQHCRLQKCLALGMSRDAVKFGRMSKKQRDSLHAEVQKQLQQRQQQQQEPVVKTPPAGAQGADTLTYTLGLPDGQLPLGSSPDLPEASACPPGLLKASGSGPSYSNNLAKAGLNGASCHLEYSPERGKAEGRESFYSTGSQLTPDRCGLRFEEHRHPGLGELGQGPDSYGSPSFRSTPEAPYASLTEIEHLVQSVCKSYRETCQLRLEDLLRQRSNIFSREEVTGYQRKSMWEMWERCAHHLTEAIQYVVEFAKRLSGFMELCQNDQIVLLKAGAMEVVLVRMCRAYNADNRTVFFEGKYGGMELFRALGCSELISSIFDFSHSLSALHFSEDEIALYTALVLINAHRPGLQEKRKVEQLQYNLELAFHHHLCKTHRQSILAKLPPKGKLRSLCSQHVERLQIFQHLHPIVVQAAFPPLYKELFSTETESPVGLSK
Chain of Retinoic acid receptor RXR-alpha (Homo sapiens) (P19793 whole entry, looked up, the tested form may be a part): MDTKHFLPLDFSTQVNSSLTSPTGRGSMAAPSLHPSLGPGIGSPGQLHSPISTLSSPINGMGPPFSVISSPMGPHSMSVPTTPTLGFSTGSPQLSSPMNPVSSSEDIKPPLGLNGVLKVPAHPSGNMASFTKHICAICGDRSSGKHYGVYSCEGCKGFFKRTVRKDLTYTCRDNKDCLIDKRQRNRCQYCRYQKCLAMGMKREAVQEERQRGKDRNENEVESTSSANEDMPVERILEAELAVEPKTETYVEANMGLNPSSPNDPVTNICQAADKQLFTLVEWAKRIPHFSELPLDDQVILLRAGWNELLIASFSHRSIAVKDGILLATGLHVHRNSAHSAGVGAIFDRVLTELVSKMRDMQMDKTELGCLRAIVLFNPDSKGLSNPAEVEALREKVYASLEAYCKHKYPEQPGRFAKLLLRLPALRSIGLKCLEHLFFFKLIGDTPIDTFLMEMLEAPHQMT
Chain of human Retinoid X Receptor beta (RXRb), RXRB (gene 6257) (P28702 whole entry, looked up, the tested form may be a part): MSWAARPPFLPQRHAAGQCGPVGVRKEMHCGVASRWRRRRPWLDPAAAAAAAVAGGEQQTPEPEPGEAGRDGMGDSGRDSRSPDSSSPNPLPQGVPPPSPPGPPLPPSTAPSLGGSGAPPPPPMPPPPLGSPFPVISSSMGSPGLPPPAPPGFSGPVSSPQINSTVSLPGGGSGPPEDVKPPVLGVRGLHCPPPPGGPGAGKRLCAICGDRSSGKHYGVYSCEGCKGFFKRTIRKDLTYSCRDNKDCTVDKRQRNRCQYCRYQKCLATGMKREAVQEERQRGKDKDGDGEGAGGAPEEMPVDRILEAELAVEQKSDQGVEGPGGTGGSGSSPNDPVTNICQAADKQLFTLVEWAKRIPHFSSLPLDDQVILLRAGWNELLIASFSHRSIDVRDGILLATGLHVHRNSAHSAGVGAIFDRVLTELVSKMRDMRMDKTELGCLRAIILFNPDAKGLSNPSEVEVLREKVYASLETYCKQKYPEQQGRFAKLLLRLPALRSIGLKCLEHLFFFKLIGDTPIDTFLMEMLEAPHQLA

Turning to `C[Si](C)O[Si](C)C`, the compound was classed as inactive in assay [1], in assay [2] and in [3].
Regarding `CC1CCCCC1`, the outcome in assay [1], in [4] and in assay [5] was inactive.
In the case of `Cc1ccc(O)cn1`, the call in assay [1], in assay [2] and in assay [3] was inactive.
Usually AC50 stands for the concentration at which the activity in the assay is half-maximal. As to `CCN(CC)c1ccc(N=Nc2ccccc2)cc1`, the outcome in assay [2], in [4], in assay [5], in assay [6], in assay [12] and in [3] was inactive. In addition, the outcome in [14], in [17], in assay [18] and in [19] was inactive. The half-maximal activity concentration (AC50) is 20 µM (active) in assay [7]; 30.6 µM (active) in assay [8]; 13.2 µM (active) in assay [9]; 11.5 µM (active) in [10]; 20 µM (active) in assay [11]; 12.1 µM (active) in assay [13]. Moreover, the figures for the AC50 in assay [15] and in assay [16] were 11.3 µM (active) and 20 µM (active), respectively.
As for `C[Si](Cl)(Cl)CCC(F)(F)C(F)(F)C(F)(F)C(F)(F)C(F)(F)C(F)(F)F`, the outcome in assay [1], in assay [2], in assay [6], in assay [7], in assay [8] and in [9] was inactive. Also, the result in assay [10], in [11], in [3], in assay [13], in [14] and in assay [15] was inactive. Moreover, the outcome in assay [16], in [18] and in assay [19] was inactive. For the same compound, the AC50 in assay [19] was 24.8 nM (active).
Consider `FC(F)(F)C(F)(F)C(F)(F)CC1CO1` (configuration not stated), for which the call in [1], in assay [2], in assay [5], in [6], in [7] and in assay [8] was inactive. The outcome in assay [9], in [10], in [11], in assay [3], in [13] and in assay [14] was inactive. Besides, the result in [15], in [16], in assay [18] and in [19] was inactive. In [14], the AC50 was 26.3 µM (active).
`CCN(CC)c1ccc2c(c1)Oc1cc(N(CC)CC)ccc1C21OC(=O)c2ccccc21`: the result in [1], in [6], in assay [7], in [9], in [14] and in assay [15] was inactive. For the same compound, the outcome in assay [16], in [18] and in assay [19] was inactive. Also, the AC50 was 10 µM (active) in assay [8], 10 µM (active) in assay [10], 4.05 µM (active) in [11] and 5.74 µM (active) in assay [13].
On to `NC(=O)C(F)(F)C(F)(F)C(F)(F)F`, for which the call in assay [1], in [2], in [6], in assay [7], in assay [8] and in [9] was inactive. Besides, the result in assay [10], in [11], in assay [3], in [13], in assay [14] and in [15] was inactive. Besides, the result in [16], in assay [17], in [18] and in [19] was inactive. Moreover, in assay [18], the AC50 was 5.95 µM (active).
Consider `O=C(O)C(F)(F)C(F)(F)C(F)(F)OC(F)(F)F`, for which the result in assay [1], in assay [2], in [6], in assay [7], in [8] and in [9] was inactive. The result in assay [10], in [11], in assay [3], in assay [13], in assay [14] and in [15] was inactive. Further, the result in assay [16], in [18] and in [19] was inactive. Further, the AC50 in assay [14] is 37.3 µM (active); in [18] it was 5.95 µM (active).
Regarding `C=CC(=O)OCC(F)(F)C(F)(F)C(F)(F)COC(=O)C=C`, the result in assay [1], in assay [2], in assay [5], in [14], in assay [17] and in [18] was inactive. Also, the half-maximal activity concentration (AC50) in assay [6] is 19.4 µM (active) and 32.1 µM (active); in assay [7], 23.2 µM (active) and 17.5 µM (active); in assay [8], 39.6 µM (active) and 30 µM (active); in assay [9], 30 µM (active) and 8.24 µM (active); in assay [10], 14 µM (active) and 12.3 µM (active); in assay [11], 23.9 µM (active) and 31 µM (active). In addition, the concentration at half-maximal activity (AC50) in [13] is 41.1 µM (active) and 40.3 µM (active); in assay [14] it was 21.8 µM (active); in assay [15], 11.2 µM (active) and 8.07 µM (active); in [16], 25 µM (active) and 33.8 µM (active); in [18], 18 µM (active); in assay [19], 49.9 µM (active) and 758 nM (active).
For `O=C(Cl)c1ccc(Cl)cc1Cl`, the outcome in [1] and in assay [5] was inactive.
